Rows were chosen to be rich in hits. Some 7.5% of all compounds tested hit in one or more screens of this group.
ELG1 genotox – qHTS screen for small molecules that induce genotoxicity in human embryonic kidney (HEK293T) cells expressing luciferase-tagged ELG1 | HEK293T ELG1-luciferase reporter, luminescence, 16 h | 330,000 compounds, 1.3% hits | AID 504466, 2011 | Potency, µM (titrated, usually from 46 µM), inactives show top-dose activity change, positive = activation, actives largely listed as activators; also: % of control where 0% means no effect; nearly all actives have a fitted effect of over 60% in size
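Screening used a luciferase reporter fused to human ELG1 in HEK293T cells. Luminescence was read on a CCD plate imager after 16 hr exposure and 30 min ONE-Glo incubation.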
FLuc counter – qHTS profiling assay for firefly luciferase inhibitor/activator using purifed enzyme and Km concentrations of substrates (counterscreen for miR-21 project). AID 588342, 2011. Luciferin 4-monooxygenase (Photinus pyralis), P08659. Potency, µM (top dose mostly 57.5 µM), for inactives: top-dose activity change, negative = inhibition, actives largely listed as inhibitors. purified FLuc, Km substrates, luminescence inhibition. 360,000 compounds, 6.9% hits;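 also: plate controls were vehicle for no effect and reference inhibitor for full effect; nearly all actives have a fitted effect of over 55% in size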
Target sequence (P08659 whole entry, looked up): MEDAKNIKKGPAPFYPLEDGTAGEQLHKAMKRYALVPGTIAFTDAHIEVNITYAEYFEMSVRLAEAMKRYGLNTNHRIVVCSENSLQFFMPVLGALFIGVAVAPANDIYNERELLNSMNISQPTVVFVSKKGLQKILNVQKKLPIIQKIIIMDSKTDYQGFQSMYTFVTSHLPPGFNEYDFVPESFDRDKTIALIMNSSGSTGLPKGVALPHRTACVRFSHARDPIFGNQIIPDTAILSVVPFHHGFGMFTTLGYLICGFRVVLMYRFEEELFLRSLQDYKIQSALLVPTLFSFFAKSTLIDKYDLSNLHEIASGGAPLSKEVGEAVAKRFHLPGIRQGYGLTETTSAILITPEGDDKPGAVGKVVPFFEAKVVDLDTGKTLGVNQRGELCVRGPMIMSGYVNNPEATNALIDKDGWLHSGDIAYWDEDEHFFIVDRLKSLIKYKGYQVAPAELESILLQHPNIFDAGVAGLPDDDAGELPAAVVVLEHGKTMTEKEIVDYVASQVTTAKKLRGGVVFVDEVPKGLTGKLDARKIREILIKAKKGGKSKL
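Purified P. pyralis luciferase, 10 nM final, with Km-level 10 uM D-luciferin and 10 uM ATP in 50 mM Tris acetate pH 7.5, 10 mM Mg acetate, 0.01% Tween-20, 0.05% BSA; 6-point qHTS titration about 60 µM downward; luminescence read.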
NPC1 promoter act – qHTS Assay for NPC1 Promoter Activators | Huh7 NPC1 promoter luciferase reporter, 24 h | Potency, µM (top dose mostly 9.22 µM), without a hit: top-dose activation, hits mostly activators | 320,000 compounds, 2.4% hits | AID 485313, 2010; also: % of control where 0% means no effect; nearly all actives have a fitted effect of over 60% in size
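Huh7 cells stably carrying NPC1 promoter–luciferase, plated in Opti-MEM with 10% FBS for 2 h, were exposed to compound in DMSO for 24 h at 37 °C; luciferase reagent was added for 10 min and luminescence read.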
SMN2 splice enh – qHTS Assay for Enhancers of SMN2 Splice Variant Expression; HEK293 SMN2-luciferase splicing reporter, luminescence, 30-36 h; Potency, µM (top dose mostly 46.1 µM), for inactives: top-dose activity change, positive = activation, most hits filed as activators; 210,000 compounds, 2.8% hits; AID 1458, 2008; also: % of control where 0% means no effect; nearly all actives have a fitted effect of over 55% in size
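HEK293 cells carry an SMN2 minigene-luciferase reporter in which exon 7 inclusion puts luciferase in frame. Cells were seeded at 2000 cells/well, attached for 10-12 hours, then exposed to compounds for 30-36 hours at 37C before ONE-Glo luminescence.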
Rab9 promoter act – qHTS Assay for Rab9 Promoter Activators | Potency, µM (highest dose often 9.22 µM), for the others: at the highest dose activation, negative = inhibition, most hits filed as activators | 320,000 compounds, 2.8% hits | AID 485297, 2010 | Huh7 Rab9 promoter-luciferase reporter, luminescence, 24 h; also: % of control where 0% means no effect; nearly all actives have a fitted effect of over 60% in size
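Cell-based reporter: Huh7 stable for Rab9 promoter-driven luciferase, plated in reduced-serum medium with 10% FBS at 1500 cells/well, compound-treated 24 h at 37 °C, luminescence read after 10 min reagent.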
Luc counter – Counterscreen for Luciferase (Kinase-Glo TM) Inhibition; AID 1379, 2008; Potency, µM (top dose mostly 38.3 µM), for inactives: at the top dose activity change, negative = inhibition, actives largely listed as inhibitors; Luciferin 4-monooxygenase (Photuris pensylvanica), Q27757; 200,000 compounds, 0.28% hits; Kinase-Glo luciferase, ATP luminescence, 8 min; also: % is scaled to controls: 0 for no effect and ±100 for the full control effect; nearly all actives have a fitted effect of over 60% in size
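Compounds were added to a substrate mix at pH 7.2 (50 mM imidazole, 10 uM ATP, within the enzyme's linear range), followed by Kinase-Glo detection reagent; luminescence was measured after 8 minutes at ambient temperature.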
* = called active by the depositor; ? = inconclusive; / = no result given; [ ] = another dose, or the depositor's remark. Calls follow the shape of the dose curve; as a rule, active = well fitted curve in the direction sought with a large enough effect; inconclusive = small, poorly fitted or top-dose-only effect, or another doubt; inactive = no such curve, though single readings can be large; an effect the other way counts as inactive or inconclusive. Potency is read from the fitted curve at half-maximal effect.

SMILES | ELG1 genotox | FLuc counter | NPC1 promoter act | SMN2 splice enh | Rab9 promoter act | Luc counter
COc1ccc(-n2nc(C(=O)NCC(=O)N3CCN(c4ccccn4)CC3)c3ccccc3c2=O)cc1OC | -4% | 4.8µM* | -4% | -1% | 18% | 0%
CCOC(=O)c1sc(NC(=O)CCN2CCN(CC)CC2)c(C(=O)OCC)c1C | 0% | 0% | 0% | 0% | -5% | 0%
CCCCOC(=O)Nc1nc2ccc(OC)cc2s1 | ? | ? | 25% | 21% | 19% | -2%
Nc1ncnc2c1ncn2[C@@H]1O[C@H](COP(=O)(O)OP(=O)(O)OC[C@H]2OC(O)[C@H](O)[C@@H]2O)[C@@H](O)[C@H]1O (stereo partly specified) | / | / | / | -7% | / | /
CCn1c(SCc2ccc(C(=O)Nc3nccs3)cc2)nnc1-c1ccc(NC(C)=O)cc1 | -3% | 11µM* | 4% | 9% | 5% | 1%
CC(=O)N1CC=CC1(C)C(=O)NCC1CC1 (stereo unspecified) | / | / | / | 11µM* | / | -6%
CC(N=Cc1c(O)c2ccccc2oc1=O)C(=O)O (stereo unspecified) | -4% | -14% | -5% | -8% | -8% | -5%
COC(=O)c1cc(-c2ccccc2)on1 | 2% | 17µM* | -21% | 8% | 1% | -2%
Nc1cc(C(=O)OCC(=O)c2ccc(CC(=O)N3CCOCC3)s2)ccc1Cl | -1% | ? | 0% | / | -4% | /
O=C(NC(=S)NNC(=O)c1cc2ccccc2cc1O)c1ccco1 | 3% | 17µM* | 13% | -4% | 0% | 0%
Cc1ccc(NC(=S)Nc2ccc3cn[nH]c3c2)cc1 | -2% | ? | 0% | 17% | -3% | -1%
O=C(Nc1cccc(Cl)c1)C1CCN(S(=O)(=O)Cc2ccccc2)CC1 | / | -3% | / | / | / | /
S=C(Nc1ccccc1)Nc1ccc(Br)cn1 | 3% | -1% | -8% | -24% | 4% | 1%
C/C(=N/OC(=O)c1ccc(C(F)(F)F)cc1)c1oc(C)nc1C | 2% | 12µM* | 0% | / | 3% | /
O=C(Nc1ccccc1)C(=O)Nc1cccnc1 | ? | 3µM* | 0.5µM* | / | 0.4µM* | /
CCCCc1ccc(NC(=O)C(=O)NCCN2CCN(C(=O)c3ccc([N+](=O)[O-])cc3)CC2)cc1 | -8% | -3% | -6% | / | -10% | /
N#C/C(=N\O)c1nc2ccccc2[nH]1 | 1% | ? | 2% | -21% | 0% | -2%
O=C(N/N=C/c1ccc(Cl)cc1)c1cc2c(s1)-c1ccccc1CC2 | 0% | -2% | -17% | 19% | -10% | 4%
O=C(CCNc1ccc(F)cc1)c1cc2ccccc2o1 | 8% | -5% | -5% | 1% | 0% | -5%
CCCc1ccc(-c2cc(C(=O)NN3CCOCC3)c3ccccc3n2)cc1 | 8% | 1.7µM* | ? | ? | ? | -6%
O=C(Nc1cccc(Oc2ccc(C(=O)O)c(C(=O)O)c2)c1)c1ccc(-c2ccccc2)cc1 | -2% | 1.7µM* | 1% | / | -4% | /
CC1CCC(=C(C#N)C(=O)Nc2cccc(Cl)c2)CC1 (stereo unspecified) | -1% | 24µM* | -1% | -11% | -6% | -5%
Fc1ccc(C2=Nn3c(nnc3-c3n[nH]c4c3CCC4)SC2)cc1 | 18µM* | 1% | -2% | 20µM* | -4% | -6%
CC(C)(CC(=O)O)CC(=O)N1CCN(c2nc3ccc(Cl)cc3s2)CC1 | 5% | -17% | -2% | / | -1% | /
CCCCNc1c(-c2ccc(SC3CCCCC3)cc2)nc2ccccn12 | 10µM* | 4.8µM* | 2.8µM* | / | 4µM* | /
SMILES | ELG1 genotox | FLuc counter | NPC1 promoter act | SMN2 splice enh | Rab9 promoter act | Luc counter
CCc1nnc(NC(=O)c2ccc(-c3ccccc3Cl)o2)s1 | 21µM* | ? | 30% | 5% | ? | -11%
Cc1cc(-c2nnc3n2N=C(c2ccc(-c4ccccc4)cc2)CS3)n[nH]1 | 0% | 17µM* | -1% | / | -7% | /
Cc1nccn1CCOc1ccc(Cl)cc1 | -2% | -2% | -4% | / | 1% | /
CSc1ccc(/C=N/NC(=O)c2sccc2C)cc1 | 1.8µM* | 0.43µM* | 0.56µM* | 2.5µM* | 0.63µM* | ?
O=C(C1CC1)N1CCN(c2nc3ccccc3s2)CC1 | ? | 21µM* | 2.8µM* | ? | 2.2µM* | 0%
O=c1c(-c2ccc(Br)cc2)coc2c(CN3CCOCC3)c(O)ccc12 | 8% | -21% | 0% | -9% | -6% | -2%
CCC1CCCCN1C(=O)CSc1nnc(-c2cccc(Cl)c2)o1 (stereo unspecified) | 18µM* | ? | 28% | ? | 13% | 4%
CC(C)(C)C(=O)N1CCN(c2ccc(NC(=O)c3ccco3)cc2)CC1 | -2% | 0% | -6% | / | 0% | /
Cc1ccc(-c2nc3ccccc3[nH]2)s1 | ? | 3µM* | 1.6µM* | 7.1µM* | 0.63µM* | 13µM*
O=C(Nc1ccon1)c1ccc(N2CCCCC2)c([N+](=O)[O-])c1 | 16% | 12µM* | 2.8µM* | 14µM* | 2µM* | 7%
CCCN(CCC)CCNC(=O)c1nn(C)c2c1CS(=O)(=O)c1ccccc1-2 | / | -18% | / | / | / | /
COc1ccc(NC2=CC(=O)N(C)C2=O)cc1 | ? | ? | ? | 11µM* | ? | 1%
Cc1nn(C)c(C)c1N=Cc1c(O)ccc2ccccc12 | -1% | 13µM* | 0% | 10% | 15% | -8%
COc1cc(/C=N/NC(=O)CSc2ccccn2)ccc1O | 3% | ? | -5% | / | 15% | /
COc1ccc(CNC(=O)CSc2ccsc2[N+](=O)[O-])cc1 | ? | 17µM* | ? | ? | 2.2µM* | 2%
CCc1sc(C(=O)Nc2ncccc2O)cc1C | ? | 6µM* | 1.6µM* | / | 2.2µM* | /
O=c1c(-c2ccc3c(c2)OCCO3)coc2cc(OC3OC(CO)C(O)C(O)C3O)ccc12 (stereo unspecified) | ? | 11µM* | 0.56µM* | / | 0.5µM* | /
c1ccc(Cn2ccnc2-c2ccco2)cc1 | ? | 21µM* | 14% | 15% | 10% | -5%
CS/C(N)=N/N=C/c1ccc([N+](=O)[O-])cc1 | ? | 21µM* | 2.8µM* | 7% | ? | -5%
CCc1ccc(-c2ccc(C(=O)O)cc2)nc1 | 10% | 8.5µM* | ? | ? | 3.5µM* | -6%
CC(=O)N1CCCc2cc(S(=O)(=O)N3CCC(C(=O)N(Cc4ccccc4)C(C)C)CC3)ccc21 | / | 2% | / | / | / | /
CC(=O)Nc1ccc(NC(=O)c2ccc3c(c2)CCN3S(C)(=O)=O)cc1 | -2% | -1% | -2% | / | -11% | /
C/C(=N\NC(=O)c1ccc(Cl)c(Cl)c1)c1ccccn1 | ? | ? | 17% | / | -28% | /

From PubChem
